Where “and” joins values, the source holds several entries; their conditions need not be identical. Identical values can stand only once. Results filed as inconclusive are left out. Entries that show only a call come without a potency. Calls of active or inactive are those of the source. Unless noted, the call rests on the fitted dose curve; in most records, active means well fitted curve in the direction sought with a large enough effect; inconclusive means small, poorly fitted or top-dose-only effect, or another doubt; inactive means no such curve, though single readings can be large; an effect the other way counts as inactive or inconclusive.
Tests used:
[1] = molecular target: N-terminal Xaa-Pro-Lys N-methyltransferase 1 (Homo sapiens) (UniProt Q9BV86); test: qHTS Assay for Inhibitors of N-terminal methyltransferase 1 (NTMT1): LOPAC validation of the NTMT1 SAHH-coupled ThioGlo3 Assay (AID 1347143);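 further: SAH from peptide methylation measured as thiol fluorescence via SAHH coupling and ThioGlo3; nearly all actives have a fitted effect of over 70% in size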
Procedure, shortened: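 Recombinant human NTMT1 (125nM) was pre-incubated 1 min at room temperature with compounds over a concentration range, then a mix of 100uM SAM, 10uM SAHH and 15uM ThioGlo3 (concentrations in added reagent) was added. ThioGlo3 fluorescence (ex 340/em 450nm) after 30 min was normalized to the initial reading.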

[2] = MultiTox-Fluor Cytotoxicity Assay - LYMP1-001 - Dead Cells (AID 946); further: potency means the concentration at half of the fitted maximal effect
Procedure, shortened: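 Cytotoxicity as increased dead-cell protease fluorescence (bis-AAF-R110, 485/520 nm), read 60 min after MultiTox-Fluor reagent. Human lymphoblastoid line exposed 16 h; Hill-fitted AC50, with DMSO as 0% and 15 uM tetraoctylammonium bromide as 100%.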

[3] = Cell Viability - LYMP1-002 - Assay at 16 hr (AID 948)
Procedure, shortened: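 Human lymphoblastoid cells (LYMP1-002), 2500/well, were preincubated 5 hr at 37 C, then exposed to compounds for 16 hr at 37 C in complete medium. Cellular ATP was read by CellTiter-Glo luminescence after 30 min at room temperature; AC50 from Hill fits.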

[4] = MultiTox-Fluor Cytotoxicity Assay - LYMP1-002 - Dead Cells (AID 960); further: nearly all actives have a fitted effect of over 60% in size; further: potency means the concentration at half of the fitted maximal effect
Procedure, shortened: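 Acute cytotoxicity in a human lymphoblastoid line is scored as rising dead-cell protease signal after 16 hr exposure at 37 C, measured fluorometrically (485/520).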

[5] = Cell Viability - LYMP1-003 - Assay at 24 hr (AID 963)
Procedure, shortened: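 Acute toxicity in LYMP1-003 lymphoblastoid cells: 24 hr compound treatment at 37 C, ATP measured with CellTiter-Glo after 30 min at room temperature. AC50 derived by fitting the Hill equation to qHTS titrations.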

[6] = Cell Viability - LYMP1-003 - Assay at 40 hr (AID 964); further: series mostly up to about 92 µM; nearly all actives have a fitted effect of over 60% in size
Procedure, shortened: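 This qHTS cytotoxicity screen treats human lymphoblastoid cells (LYMP1-003) with compounds for 40 hr and quantifies cellular ATP via luciferase luminescence.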

[7] = Cell Viability - LYMP2-005 (AID 967); further: series mostly up to about 92 µM
Procedure, shortened: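 CellTiter-Glo luminescence (cellular ATP) read-out; LYMP2-005 lymphoblastoid cells, 2500/well, 5 h pre-incubation, then 24 h compound exposure at 37 C in complete medium. Tetraoctylammonium bromide positive control; AC50 by standard Hill fit.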

[8] = Cell Viability - LYMP2-015 (AID 971); further: nearly all actives have a fitted effect of over 55% in size
Procedure, shortened: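 Acute toxicity was scored as a concentration-dependent drop in intracellular ATP in lymphoblastoid cells after 24 hr compound exposure in complete medium. Detection used CellTiter-Glo luciferase luminescence.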

[9] = Cell Viability - LYMP2-023 (AID 975);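 further: cellular ATP measured by luciferase luminescence as viability proxy; series mostly up to about 92 µM; nearly all actives have a fitted effect of over 55% in size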
Procedure, shortened: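 Concentration-dependent drop in intracellular ATP measures acute cytotoxicity in a human lymphoblastoid line treated for 24 hours in complete culture medium. AC50 values are taken from Hill-equation fits of qHTS data.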

[10] = Cell Viability - LYMP2-002 (AID 977); further: series mostly up to about 92 µM
Procedure, shortened: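 Human lymphoblastoid LYMP2-002 cells, 2500 per well, exposed to compounds for 24 h at 37 C in complete medium; viability read as intracellular ATP by CellTiter-Glo luminescence, AC50 from Hill fits.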

[11] = Cell Viability - LYMP2-014 (AID 983); further: series mostly up to about 92 µM; nearly all actives have a fitted effect of over 50% in size
Procedure, shortened: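 Decrease in intracellular ATP after 24 hr treatment at 37 C, measured by luciferase luminescence, indicated cytotoxicity. Concentration-response data were fitted with the standard Hill equation to give AC50.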

[12] = Cell Viability - LYMP1-002 - Assay at 40 hr (AID 994); further: nearly all actives have a fitted effect of over 60% in size
Procedure, shortened: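 Viability in the human lymphoblastoid line was measured as intracellular ATP via CellTiter-Glo after 40 hr compound exposure. Tetraoctylammonium bromide served as positive control.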

[13] = molecular target: Peroxisome proliferator-activated receptor gamma (Homo sapiens) (UniProt P37231); test: qHTS assay for small molecule agonists of peroxisome proliferator-activated receptor gamma signaling (AID 588536; active means well fitted curve in the direction sought with a large enough effect in the signal ratio, with a control signal flat, not every such curve was filed as active; the % refers to the signal ratio)
Procedure, shortened: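 Ratiometric blue/green fluorescence (405 nm excitation; 460 and 530 nm emission) from CCF4-loaded HEK293 reporter cells serves as signal. Exposure to test compounds lasts 16 h at 37 C in medium containing 1% charcoal/dextran-treated serum.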

[14] = molecular target: Peroxisome proliferator-activated receptor gamma (Homo sapiens) (UniProt P37231); test: qHTS assay for small molecule antagonists of peroxisome proliferator-activated receptor gamma signaling (AID 588537; active means well fitted inhibition curve with a large enough effect in the signal ratio, with a control signal flat, not every such curve was filed as active; the % refers to the signal ratio;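 further: reporter cells co-stimulated with 50 nM rosiglitazone agonist during compound treatment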)
Procedure, shortened: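 Step one: plate 3000 HEK293 UAS-bla cells per well in medium with 1% stripped serum and hold 6-6.5 h at 37 C. Step two: add compound and 50 nM agonist for 16 h. Step three: CCF4 loading, fluorescence read.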

[15] = molecular target: Vitamin D3 receptor (Homo sapiens) (UniProt P11473); test: qHTS assay for small molecule antagonists of vitamin D receptor signaling (AID 588541; calls by dose curve;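 further: receptor activated by calcitriol during compound treatment; series mostly up to about 77 µM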)
Procedure, shortened: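 VDR-UAS-bla HEK293T cells in 2% charcoal-stripped FBS were stimulated with 1-alpha,25-dihydroxyvitamin D3 (3 nM final) plus compound for 16 h at 37 C. The beta-lactamase CCF4 readout was normalized to 50 nM agonist and DMSO, and Hill fits gave IC50.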

[16] = qHTS assay for small molecule antagonists of retinoid X receptor alpha signaling (AID 588546; active means well fitted inhibition curve with a large enough effect in the signal ratio, with a control signal flat, not every such curve was filed as active; the % refers to the signal ratio; further: potency means the concentration at half of the fitted maximal effect;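 on max response: cells stimulated with 9-cis-retinoic acid as agonist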); conditions: HEK293T RXRa-UAS-bla, beta-lactamase ratio, antagonist mode; measured here: W530 green channel, cytotoxicity proxy
Procedure, shortened: (§1)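 Beta-lactamase reporter inhibition, read as CCF4 fluorescence ratio (ex 405, em 460/530 nm) after 2 h at RT. HEK293T UAS-bla cells, 2500/well, were stimulated with 9-cis-RA at 500 or 100 nM final alongside test compound for 18 h at 37 C.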

[17] = molecular target: Retinoic acid receptor RXR-alpha (Homo sapiens) (UniProt P19793); test: as above; conditions: HEK293T RXRa-UAS-bla, beta-lactamase ratio, antagonist mode
Procedure, shortened: as §1

[18] = molecular target: Thyroid hormone receptor beta (Homo sapiens) (UniProt P10828); test: qHTS assay for small molecule antagonists of thyroid hormone receptor beta signaling (AID 588547; active means well fitted inhibition curve with a large enough effect in the signal ratio, with a control signal flat, not every such curve was filed as active; the % refers to the signal ratio;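 further: cells stimulated with 0.4 nM T3 agonist during compound exposure; series mostly up to about 77 µM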); conditions: TR-UAS-bla HEK293, beta-lactamase ratio, antagonist mode, 18 h
Procedure, shortened: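 TR-UAS-bla GripTite HEK293 cells in 2% charcoal/dextran FBS medium; compounds 0.59 nM to 92 uM with T3 at 0.4nM final, 18 h at 37 C. Beta-lactamase read by CCF4 fluorescence (460/530 nm); Hill fits gave IC50 and efficacy.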

[19] = qHTS assay for small molecule disruptors of the mitochondrial membrane potential - 1 hr assay (AID 651754; calls by dose curve; further: nearly all actives have a fitted effect of over 35% in size; further: potency means the concentration at half of the fitted maximal effect)
Procedure, shortened: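 Steps: seed HepG2 cells and let attach overnight; pin-transfer compound or vehicle; incubate 1 hr at 37C; add Mito-MPS dye for 30 min; read two-channel fluorescence for monomer and aggregate forms.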

[20] = molecular target: Arylsulfatase A (Homo sapiens) (UniProt P15289); test: qHTS screen for enhancers of Arylsulfatase A (ASA1): LOPAC Validation Assay (AID 720538)
Procedure, shortened: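 SV40-transformed skin fibroblasts from an MLD patient (ASA-I179S) were treated with compounds for 48h at 37 degree C, then lysed with 0.5mM pNCS final substrate for 14h at room temperature; NaOH stop, fluorescence read (Ex=525 nm; Em=598 nm).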

Vitamin D3 receptor (Homo sapiens), sequence (P11473 whole entry, looked up): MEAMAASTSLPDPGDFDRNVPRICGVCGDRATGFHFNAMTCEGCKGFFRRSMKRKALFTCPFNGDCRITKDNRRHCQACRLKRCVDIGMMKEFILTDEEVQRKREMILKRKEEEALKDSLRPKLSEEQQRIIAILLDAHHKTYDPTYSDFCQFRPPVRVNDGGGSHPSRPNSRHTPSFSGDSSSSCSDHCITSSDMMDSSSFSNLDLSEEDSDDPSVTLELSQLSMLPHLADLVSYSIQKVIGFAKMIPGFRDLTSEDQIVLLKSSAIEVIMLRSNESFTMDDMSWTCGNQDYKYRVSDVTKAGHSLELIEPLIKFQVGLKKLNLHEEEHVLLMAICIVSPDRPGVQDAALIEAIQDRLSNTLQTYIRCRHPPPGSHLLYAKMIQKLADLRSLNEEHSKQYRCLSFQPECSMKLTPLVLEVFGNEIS
Thyroid hormone receptor beta (Homo sapiens), sequence (P10828 whole entry, looked up): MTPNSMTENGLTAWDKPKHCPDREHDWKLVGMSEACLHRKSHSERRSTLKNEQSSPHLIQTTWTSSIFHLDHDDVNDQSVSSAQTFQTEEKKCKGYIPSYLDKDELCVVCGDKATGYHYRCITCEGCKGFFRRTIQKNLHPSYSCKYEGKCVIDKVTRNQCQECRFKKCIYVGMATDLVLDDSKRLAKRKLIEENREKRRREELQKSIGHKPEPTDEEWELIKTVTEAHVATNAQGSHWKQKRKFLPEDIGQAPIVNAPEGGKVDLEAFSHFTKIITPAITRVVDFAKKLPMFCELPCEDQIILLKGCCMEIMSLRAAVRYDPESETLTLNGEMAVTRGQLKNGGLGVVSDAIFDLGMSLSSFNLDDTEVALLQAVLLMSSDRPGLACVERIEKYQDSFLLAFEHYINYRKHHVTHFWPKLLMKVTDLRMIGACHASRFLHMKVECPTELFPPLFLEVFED
Peroxisome proliferator-activated receptor gamma (Homo sapiens), sequence (P37231 whole entry, looked up): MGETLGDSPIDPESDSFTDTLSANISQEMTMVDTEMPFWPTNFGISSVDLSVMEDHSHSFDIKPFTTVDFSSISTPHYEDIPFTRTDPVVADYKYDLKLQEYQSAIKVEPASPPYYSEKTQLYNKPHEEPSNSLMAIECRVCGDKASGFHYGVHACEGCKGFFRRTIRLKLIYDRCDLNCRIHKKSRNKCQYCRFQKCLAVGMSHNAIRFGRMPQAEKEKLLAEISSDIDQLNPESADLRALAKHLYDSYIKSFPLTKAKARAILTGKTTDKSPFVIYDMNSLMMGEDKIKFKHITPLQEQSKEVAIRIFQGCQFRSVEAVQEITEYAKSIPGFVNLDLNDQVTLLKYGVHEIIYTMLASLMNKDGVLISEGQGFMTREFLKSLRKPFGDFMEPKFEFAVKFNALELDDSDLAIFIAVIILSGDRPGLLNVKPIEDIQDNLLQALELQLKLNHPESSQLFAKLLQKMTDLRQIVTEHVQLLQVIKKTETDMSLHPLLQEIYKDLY
Retinoic acid receptor RXR-alpha (Homo sapiens), sequence (P19793 whole entry, looked up): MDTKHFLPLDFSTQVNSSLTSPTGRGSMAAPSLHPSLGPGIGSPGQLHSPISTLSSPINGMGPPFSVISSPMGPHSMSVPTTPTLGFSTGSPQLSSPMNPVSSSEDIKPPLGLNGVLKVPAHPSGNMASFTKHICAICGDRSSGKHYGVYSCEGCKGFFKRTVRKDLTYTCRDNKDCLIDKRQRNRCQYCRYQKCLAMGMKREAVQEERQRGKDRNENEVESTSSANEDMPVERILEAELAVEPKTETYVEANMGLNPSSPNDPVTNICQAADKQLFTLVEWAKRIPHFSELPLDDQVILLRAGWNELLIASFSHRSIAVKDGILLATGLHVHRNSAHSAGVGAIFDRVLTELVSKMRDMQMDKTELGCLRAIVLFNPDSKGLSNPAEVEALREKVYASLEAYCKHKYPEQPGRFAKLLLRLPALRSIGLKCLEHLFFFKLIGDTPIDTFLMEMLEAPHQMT
Arylsulfatase A (Homo sapiens), sequence (P15289 whole entry, looked up): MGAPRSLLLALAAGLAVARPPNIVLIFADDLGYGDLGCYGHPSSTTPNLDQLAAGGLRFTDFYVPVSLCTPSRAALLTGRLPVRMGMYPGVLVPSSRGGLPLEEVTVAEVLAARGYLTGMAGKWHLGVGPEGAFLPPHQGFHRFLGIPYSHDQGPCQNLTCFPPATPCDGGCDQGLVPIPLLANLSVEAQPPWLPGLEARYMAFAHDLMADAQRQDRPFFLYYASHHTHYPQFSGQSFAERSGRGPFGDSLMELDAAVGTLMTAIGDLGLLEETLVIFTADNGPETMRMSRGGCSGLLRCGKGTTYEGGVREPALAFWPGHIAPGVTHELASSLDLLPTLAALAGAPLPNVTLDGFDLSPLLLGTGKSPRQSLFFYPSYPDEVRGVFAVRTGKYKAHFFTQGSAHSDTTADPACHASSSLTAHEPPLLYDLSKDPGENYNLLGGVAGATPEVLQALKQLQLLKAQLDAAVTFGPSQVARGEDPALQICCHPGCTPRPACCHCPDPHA
N-terminal Xaa-Pro-Lys N-methyltransferase 1 (Homo sapiens), sequence (Q9BV86 whole entry, looked up): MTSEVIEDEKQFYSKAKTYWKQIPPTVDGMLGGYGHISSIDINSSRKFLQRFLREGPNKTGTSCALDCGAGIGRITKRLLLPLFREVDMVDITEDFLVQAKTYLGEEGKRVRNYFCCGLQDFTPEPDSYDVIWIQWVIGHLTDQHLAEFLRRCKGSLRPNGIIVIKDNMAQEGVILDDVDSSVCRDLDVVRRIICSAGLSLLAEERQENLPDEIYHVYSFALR

In the case of `CC(=O)OCC1=C(C(=O)[O-])N2C(=O)[C@@H](NC(=O)CCC[C@@H](N)C(=O)[O-])[C@H]2SC1.[Zn+2]`, the outcome [1] is reported as “inactive”.
For `Cc1ccccc1O`, the Potency [2] was “inactive”, the outcome [3] was “inactive” and the Potency [4] was “inactive”. For the same compound, the outcome [5] was “inactive”, the Potency [6] was “inactive” and the outcome [7] was “inactive”. The outcome [8] was “inactive”, the outcome [9] was “inactive” and the outcome [10] was “inactive”. The outcome [11] was “inactive”, the Potency [12] was “inactive” and the outcome [13] was “inactive”. For the same compound, the Potency [14] was “inactive”, the outcome [15] was “inactive” and the max response [16] was -8.36% and -9.93%. For the same compound, the max response [17] was -5.98% (inactive) and 4.44% (inactive), the activity change % (negative = inhibition) [18] was -12.9% (inactive) and -0.275% (inactive) and the Potency [19] was “inactive”.
For `CC(C)COC(=O)OCN1C(=O)CN(CCN2CC(=O)N(COC(=O)OCC(C)C)C(=O)C2)CC1=O`, the Potency [20] was “inactive”.
With `CC(=O)[C@H]1CC[C@H]2[C@@H]3CCC4=CC(=O)CC[C@]4(C)[C@H]3CC[C@]12C` the Potency [2] was 50.1 µM (active), the outcome [3] was “inactive” and the Potency [4] was 10 µM (active). The outcome [5] was “inactive”, the Potency [6] was “inactive” and the outcome [7] was “inactive”. The outcome [8] was “inactive”, the outcome [9] was “inactive” and the outcome [10] was “inactive”. The outcome [11] was “inactive”, the Potency [12] was “inactive” and the outcome [13] was “inactive”. For the same compound, the Potency [14] was “inactive”, the outcome [15] was “inactive” and the max response [16] was 1.42%. The Potency [17] was 35.5 µM (active), the activity change % (negative = inhibition) [18] was -26.1% (inactive) and the Potency [19] was 11.9 µM (active). The Potency [20] was “inactive”.

From PubChem BioAssay (NCATS)
